Results filed as inconclusive are left out. Activity calls are given as the source filed them. Calls come from the whole dose curve; as a rule, active = well fitted curve in the direction sought with a large enough effect; inconclusive = small, poorly fitted or top-dose-only effect, or another doubt; inactive = no such curve, though single readings can be large; an effect the other way counts as inactive or inconclusive.
Experiments:
[1] = qHTS of pediatric cancer cell lines to identify multiple opportunities for drug repurposing: Primary screen for U-2 OS cells (AID 1347096); note: nearly all actives have a fitted effect of over 50% in size; note: potency is the fitted concentration of half-maximal effect
Summary of the method: (§1)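 Cells (500-1,000/well) in growth media were settled 5 h at 37 degrees C, then given compounds for 48 h. Viability was read as CellTiter-Glo luminescence. Primary runs used MIPE at 11 points (0.78 nM-46 µM) and NPC at 8 points (0.59 nM-46 µM); follow-ups used 11 points.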

[2] = qHTS of pediatric cancer cell lines to identify multiple opportunities for drug repurposing: Primary screen for Saos-2 cells (AID 1347097); note: nearly all actives have a fitted effect of over 40% in size; note: potency is the fitted concentration of half-maximal effect
Summary of the method: (§2)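 ATP-based luminescence (CellTiter-Glo) quantifies viability after a 48-hour exposure. Compounds are dosed across 8 or 11 final concentrations; DMSO and 2.3 µM bortezomib serve as controls.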

[3] = qHTS of pediatric cancer cell lines to identify multiple opportunities for drug repurposing: Primary screen for SK-N-SH cells (AID 1347098); note: nearly all actives have a fitted effect of over 65% in size; note: potency is the fitted concentration of half-maximal effect
Summary of the method: (§3)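 Cells (500-1,000/well) rested 5 h, then received compounds for 48 h; metabolically active cells were measured by CellTiter-Glo luminescence. Final concentrations spanned up to 46 µM (MIPE, 11-point) or 0.59 nM-46 µM (NPC, 8-point) in primary screens, 11-point in follow-ups.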

[4] = qHTS of pediatric cancer cell lines to identify multiple opportunities for drug repurposing: Primary screen for NB1643 cells (AID 1347099); note: nearly all actives have a fitted effect of over 50% in size; note: potency is the fitted concentration of half-maximal effect
Summary of the method: as §2

[5] = qHTS of pediatric cancer cell lines to identify multiple opportunities for drug repurposing: Primary screen for LAN-5 cells (AID 1347100); note: potency is the fitted concentration of half-maximal effect
Summary of the method: as §1

[6] = qHTS of pediatric cancer cell lines to identify multiple opportunities for drug repurposing: Primary screen for BT-12 cells (AID 1347101); note: nearly all actives have a fitted effect of over 25% in size; note: potency is the fitted concentration of half-maximal effect
Summary of the method: as §3

[7] = qHTS of pediatric cancer cell lines to identify multiple opportunities for drug repurposing: Primary screen for Rh18 cells (AID 1347102); note: nearly all actives have a fitted effect of over 65% in size; note: potency is the fitted concentration of half-maximal effect
Summary of the method: as §1

[8] = qHTS of pediatric cancer cell lines to identify multiple opportunities for drug repurposing: Primary screen for OHS-50 cells (AID 1347103); note: nearly all actives have a fitted effect of over 40% in size; note: potency is the fitted concentration of half-maximal effect
Summary of the method: as §3

[9] = qHTS of pediatric cancer cell lines to identify multiple opportunities for drug repurposing: Primary screen for MG 63 (6-TG R) cells (AID 1347105); note: nearly all actives have a fitted effect of over 50% in size; note: potency is the fitted concentration of half-maximal effect
Summary of the method: as §2

[10] = qHTS of pediatric cancer cell lines to identify multiple opportunities for drug repurposing: Primary screen for Rh30 cells (AID 1347107); note: nearly all actives have a fitted effect of over 75% in size; note: potency is the fitted concentration of half-maximal effect
Summary of the method: as §1

[11] = qHTS of pediatric cancer cell lines to identify multiple opportunities for drug repurposing: Primary screen for Rh41 cells (AID 1347108); note: nearly all actives have a fitted effect of over 70% in size; note: potency is the fitted concentration of half-maximal effect
Summary of the method: as §2

[12] = qHTS of pediatric cancer cell lines to identify multiple opportunities for drug repurposing: Confirmatory screen for NB1643 cells (AID 1347109); note: potency is the fitted concentration of half-maximal effect; nearly all actives have a fitted effect of over 45% in size
Summary of the method: as §1

[13] = qHTS of pediatric cancer cell lines to identify multiple opportunities for drug repurposing: Confirmatory screen for A673 cells (AID 1347110);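 note: potency is the fitted concentration of half-maximal effect; cells exposed to compound for 48 h before the viability read; nearly all actives have a fitted effect of over 65% in size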
Summary of the method: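 Viability was read as ATP luminescence (CellTiter-Glo) after 48 h of compound exposure at 37 C in A673 cells seeded at 500-1,000/well. Titrations reached 46 uM final, with 11 points in the confirmatory screen. Concentration-response curves were fitted directly.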

[14] = qHTS of pediatric cancer cell lines to identify multiple opportunities for drug repurposing: Confirmatory screen for SK-N-MC cells (AID 1347111);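 note: cells exposed to compound for 48 h before the readout; nearly all actives have a fitted effect of over 70% in size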; note: potency is the fitted concentration of half-maximal effect
Summary of the method: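 Metabolically active cells were quantified by ATP-dependent luminescence (CellTiter-Glo, 15 min at room temperature) following 48 h treatment. Cells had been plated at 500-1,000 per well and settled for 5 h beforehand.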

[15] = qHTS of pediatric cancer cell lines to identify multiple opportunities for drug repurposing: Confirmatory screen for DAOY cells (AID 1347114); note: potency is the fitted concentration of half-maximal effect; nearly all actives have a fitted effect of over 65% in size
Summary of the method: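 Viability measured as metabolically active cells via CellTiter-Glo luminescence following 48 hours of compound exposure, 11-point dilutions in confirmatory testing. 500-1,000 cells/well plated 5 hours before dosing; controls were DMSO and 2.3 µM bortezomib.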

[16] = qHTS of pediatric cancer cell lines to identify multiple opportunities for drug repurposing: Primary screen for RD cells (AID 1347104); note: nearly all actives have a fitted effect of over 55% in size; note: potency is the fitted concentration of half-maximal effect
Summary of the method: as §2

[17] = qHTS of pediatric cancer cell lines to identify multiple opportunities for drug repurposing: Primary screen for control Hh wild type fibroblast cells (AID 1347106);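 note: series mostly up to about 46 µM; a drop in luminescence marks cytotoxicity and a rise apparent proliferation; nearly all actives have a fitted effect of over 55% in size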
Summary of the method: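 Viability after 48 h compound treatment at 37C, 500-1,000 cells/well, read as ATP luminescence with CellTiter-Glo. Primary screens used 11-point (MIPE, 0.78 nM-46 µM) or 8-point (NPC, 0.59 nM-46 µM) final concentrations; follow-up screens used 11-point dilutions.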

[18] = qHTS of pediatric cancer cell lines to identify multiple opportunities for drug repurposing: Confirmatory screen for LAN-5 cells (AID 1347113); note: nearly all actives have a fitted effect of over 65% in size; note: potency is the fitted concentration of half-maximal effect
Summary of the method: as §1

[19] = qHTS of pediatric cancer cell lines to identify multiple opportunities for drug repurposing: Confirmatory screen for NB-EBc1 cells (AID 1347115);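 note: cells exposed to compound for 48 h before the viability read; nearly all actives have a fitted effect of over 45% in size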; note: potency is the fitted concentration of half-maximal effect
Summary of the method: as §1

[20] = qHTS of pediatric cancer cell lines to identify multiple opportunities for drug repurposing: Confirmatory screen for BT-12 cells (AID 1347112); note: nearly all actives have a fitted effect of over 55% in size; note: potency is the fitted concentration of half-maximal effect
Summary of the method: as §1

Measured: Potency

Cc1cc(Nc2cc(N3CCN(C)CC3)nc(Sc3ccc(NC(=O)C4CC4)cc3)n2)n[nH]1
inactive: [1] | [2]
active: [3] 21500 nM | [4] 20900 nM | [5] 105 nM | [6] 21700 nM | [7] 16600 nM | [8] 6850 nM | [9] 18700 nM | [10] 18700 nM | [11] 11800 nM | [12] 4140 nM | [13] 13100 nM | [14] 131 nM | [15] 5220 nM

CNC(=O)c1ccc(-c2cnc3ncc(Cc4ccc5ncccc5c4)n3n2)cc1F
inactive: [1] | [2] | [3] | [4] | [5] | [6] | [7] | [8] | [16] | [17] | [10] | [11]

Cc1cc(N2CCOCC2)cc2[nH]c(-c3c(NC[C@@H](O)c4cccc(Cl)c4)cc[nH]c3=O)nc12
active: [1] 18700 nM | [2] 83.3 nM | [3] 215 nM | [4] 332 nM | [5] 296 nM | [6] 24300 nM | [7] 18700 nM | [8] 96.8 nM | [16] 590 nM | [9] 2960 nM | [11] 296 nM | [12] 827 nM | [13] 1170 nM | [14] 737 nM | [18] 1170 nM | [15] 3290 nM | [19] 1170 nM

Cc1cnc(Nc2ccc(F)cc2Cl)nc1-c1c[nH]c(C(=O)N[C@H](CO)c2cccc(Cl)c2)c1
active: [1] 7430 nM | [2] 1480 nM | [3] 17100 nM | [4] 18700 nM | [5] 469 nM | [6] 432 nM | [7] 16600 nM | [8] 544 nM | [16] 2350 nM | [9] 29600 nM | [11] 18700 nM | [13] 827 nM | [15] 23300 nM
inactive: [14] | [18] | [19]

CCS(=O)(=O)c1cccc(-c2cc(C(=O)NC3CCN(C)CC3)c(C)c3[nH]c4ncc(C)cc4c23)c1
active: [1] 14800 nM | [2] 935 nM | [3] 6810 nM | [4] 526 nM | [5] 118 nM | [6] 6110 nM | [7] 1180 nM | [8] 769 nM | [16] 2640 nM | [9] 14800 nM | [11] 1320 nM | [12] 414 nM | [13] 928 nM | [14] 117 nM | [20] 4650 nM | [18] 1170 nM | [15] 16500 nM | [19] 16500 nM

Cc1cn(-c2cc(NC(=O)c3ccc(C)c(Nc4nccc(-c5cccnc5)n4)c3)cc(C(F)(F)F)c2)cn1
inactive: [1] | [2] | [3] | [4] | [5] | [6] | [7] | [8] | [9] | [17] | [10] | [11] | [14] | [20] | [19]
active: [12] 18500 nM | [13] 20800 nM | [18] 18500 nM

CC[C@H]1CN2CCc3cc(OC)c(OC)cc3[C@H]2C[C@@H]1C[C@@H]1NCCc2cc(OC)c(OC)cc21
inactive: [17] | [10]
active: [1] 1180 nM | [2] 526 nM | [3] 341 nM | [4] 418 nM | [5] 833 nM | [6] 193 nM | [7] 2090 nM | [8] 485 nM | [16] 469 nM | [11] 4690 nM | [12] 1850 nM | [13] 657 nM | [14] 293 nM | [20] 261 nM | [18] 165 nM | [15] 3690 nM | [19] 657 nM

C=CCn1c(=O)c2cnc(Nc3ccc(N4CCN(C)CC4)cc3)nc2n1-c1cccc(C(C)(C)O)n1
inactive: [17]
active: [1] 3720 nM | [2] 1050 nM | [3] 681 nM | [4] 187 nM | [5] 469 nM | [6] 7690 nM | [7] 7430 nM | [8] 306 nM | [11] 469 nM | [13] 2610 nM | [20] 10400 nM | [15] 1850 nM

CCOc1cc2ncc(C#N)c(Nc3ccc(F)c(Cl)c3)c2cc1NC(=O)C=CCN(C)C
inactive: [1] | [18] | [19]
active: [2] 2960 nM | [3] 341 nM | [4] 1050 nM | [5] 4180 nM | [6] 7690 nM | [7] 10500 nM | [8] 137 nM | [16] 526 nM | [11] 1870 nM | [14] 65.7 nM | [20] 208 nM

— PubChem BioAssay (NCATS)
